Laboratory results reported in PubChem BioAssay (EPA / NIEHS).
Activity calls are given as the source filed them. The calls were made as follows: active = hit-call score of the fitted dose curve at least 0.9, where 1 is the maximum; inactive = score below 0.9.

Read-out: Glutamate-cysteine ligase regulatory (GCLM), GCLM (gene 2730)
Assay: LTEA_HepaRG_GCLM: Life Technologies and Expression Analysis (LTEA) Assay for Glutamate-cysteine ligase regulatory (GCLM) using HepaRG (AID 2283500)
Details: mRNA level, 48 h; actives raise or lower the signal
Protocol: LTEA_HepaRG is a cell based, multiplexed-readout assay that uses HepaRG, a human liver cell line, with measurements taken at 48 hours after chemical dosing on a 96-well plate.LTEA_HepaRG_GCLM is one of 102 assay component(s) measured in the LTEA HepaRG cell culture assay. It is a marker of Cell proliferation, survival, death.Data from the assay component LTEA_HepaRG_GCLM was analyzed into 1 endpoint. This assay endpoint, LTEA_HepaRG_GCLM, was analyzed with bidirectional fitting relative to DMSO as the negative control and baseline of activity. Using a type of inducible reporter, measures of mRNA induction for gain or loss-of-signal activity can be used to understand regulation of transcription factor activity. To generalize the intended target to other relatable targets, this assay endpoint is annotated to the ligase intended target family, where the subfamily is C-N ligase.
A total of 1060 chemcials from the ToxCast library were tested in eight-point concentration-response experiments. Cell culture and cytotoxicity assays were conducted at Thermo Fisher Scientific's Custom Services facility (Madison, WI). A single lot of human HepaRG cells (Thermo Fisher Scientific, Frederick, MD) was used for the cell culture experiments. 96-well format collagen type I coated plates of human HepaRG cells were prepared using established methods. Briefly, cryopreserved HepaRG cells were thawed, plated at a density of approximately 100,000 cells/well in HepaRG Thaw, Plate, and General Purpose media (HPRG770, Thermo Fisher Scientific), and incubated for 48 hours. 0.5% DMSO was selected as vehicle control to balance the requisite need of DMSO in HepaRG cultures to maintain differentiation (for example, baseline metabolism, proportions of hepatocytes vs. cholangiocytes), while enabling further hepatic receptor pathway activation (for example, PXR and CAR) in response to chemical exposure. 48 hours after plating, the culture medium was replaced with HepaRG Serum-Free Incudtion Media. Cells were exposed to each test chemical in duplicate and maintained in CO2 incubators for another 48 hours. Chemical plates were thawed to room temperature and 200x concentrations of treatment groups were prepared. 8-point conentration-reponse curves were made with the highest exposure at 100 uM, followed by half-log dilutions, all in 0.5% DMSO. Each test plate contained variouse controls, induction positive controls (1mM phenobarbital), cytotoxicity positive controls ([…] aflatoxin B1), vehicle controls (0.5% DMSO), and total lysis controls (0.5% DMSO). Cell morphology images were taken using an Essen IncuCyte FLR automated microscope, with six 96-well plates imaged in about 24 minutes. Images were captured and exported and JPEG files. Spent culture media was transfered to black-well plates for the LDH assay, and remaining media was sorted at -80 C for later use. Cells were treated with RLT buffer and frozen until shipped for gene expression analysis. Total RNA was isolated from the cell suspension in 75 uL of Buffer RLT (Qiagen, Germantown, MD 20874) by Quintiles/Expression Analysis (Durham, NC) using a custom isolation procedure. Total RNA from each plate well was transferred to a preamplification plate. Fluidigm's 96.96 Dynamic ArrayTM (Fluidigm, Amsterdam, the Netherlands) technology was used for gene expression analyses by quantitative reverse transcription polymerase chain reaction (qRT-PCR, performed by Quintiles/Expression Analysis, Durham, NC)89. Standard TaqManTM Assays (Applied Biosystems/ThermoFisher Scientific, Foster City, CA) were used to assess the expression of 93 genes selected based on their selectivity and sensitivity to important hepatic receptors known to be modulated by environmental chemicals; importance in human hepatocyte functionality; and hepatotoxicity. […]

outcome, inactive:
CCCCC=O
CCC(C)c1ccccc1O (stereo unspecified)
CCCCCCCCCCCCOS(=O)(=O)O
CCCCCCCCCCCCCCC
N=C(N)c1ccc(OCCCCCOc2ccc(C(=N)N)cc2)cc1
Cc1[nH]nc2c1N=C(c1ccccc1Cl)c1cc([N+](=O)[O-])ccc1N2
O=C1NS(=O)(=O)c2ccccc21
CCCCC(CC)C(=O)O (stereo unspecified)
CN(Cc1cnc2nc(N)nc(N)c2n1)c1ccc(C(=O)N[C@@H](CCC(=O)O)C(=O)O)cc1
O=C(c1ccccc1)c1ccccc1
CC(=O)Nc1ccc(O)cc1
OCC(CO)(CBr)CBr
CN(C)CCOC(c1ccccc1)c1ccccc1

AC50, active:
CCCCc1oc2ccccc2c1C(=O)c1cc(I)c(OCCN(CC)CC)c(I)c1 61.8 µM
CS(=O)(=O)c1ccc([C@@H](CC2CCCC2)C(=O)Nc2cnccn2)cc1Cl 50 µM
O=C(CCCN1CCC(O)(c2ccc(Cl)cc2)CC1)c1ccc(F)cc1 71.9 µM
